Measurements published in PubChem BioAssay (NCI).
This is part of a sample that, as a whole, favours compounds with a hit. Of some 83,000 tested, about 20% had one in any assay.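 96-well plates, one dose, 48 hours. Percent growth reported; active if below 10.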 Activity calls are given as the source filed them.

Assays:
Experiment in all cases: NCI-60 one-dose screen, 48 h (100 = growth as untreated, 0 = no growth, -100 = all killed)
Conditions in all cases: 10 µM unless noted
HCT-15 colon = test system: HCT-15 colon
HT29 colon = test system: HT29 colon
SNB-75 CNS = test system: SNB-75 CNS
SNB-19 CNS = test system: SNB-19 CNS
U251 CNS = test system: U251 CNS
PC-3 prostate = test system: PC-3 prostate
SK-MEL-5 melanoma = test system: SK-MEL-5 melanoma
UACC-62 melanoma = test system: UACC-62 melanoma
LOX IMVI melanoma = test system: LOX IMVI melanoma
SK-MEL-28 melanoma = test system: SK-MEL-28 melanoma
SK-MEL-2 melanoma = test system: SK-MEL-2 melanoma
EKVX NSCLC = test system: EKVX NSCLC
SN12C renal = test system: SN12C renal
UO-31 renal = test system: UO-31 renal
TK-10 renal = test system: TK-10 renal
ACHN renal = test system: ACHN renal
CAKI-1 renal = test system: CAKI-1 renal
A498 renal = test system: A498 renal
CCRF-CEM leukemia = test system: CCRF-CEM leukemia
MOLT-4 leukemia = test system: MOLT-4 leukemia

Measured: growth

COc1ccc(/C=C2\COc3ccc(O)cc3C2=O)c(OC)c1OC
inactive: HCT-15 colon 48.8% | HT29 colon 68.5% | SNB-75 CNS 83% | SNB-19 CNS 80.6% | U251 CNS 60.8% | PC-3 prostate 77.1% | SK-MEL-5 melanoma 89.9% | UACC-62 melanoma 78.7% | LOX IMVI melanoma 44.3% | SK-MEL-28 melanoma 99.2% | SK-MEL-2 melanoma 102% | EKVX NSCLC 93.9% | SN12C renal 66.3% | UO-31 renal 71.5% | TK-10 renal 109% | ACHN renal 80.1% | CAKI-1 renal 68.2% | A498 renal 113% | MOLT-4 leukemia 73.2%
active: CCRF-CEM leukemia 8.08%

Cc1ccc(/C=C2\CN(C(=O)OC(C)(C)C)C/C(=C\c3ccc(C)cc3)C2=O)cc1
inactive: SNB-75 CNS 79.7% | SNB-19 CNS 71.4% | U251 CNS 12.4% | PC-3 prostate 29.9% | SK-MEL-5 melanoma 78.9% | UACC-62 melanoma 56.5% | SK-MEL-28 melanoma 87.3% | SK-MEL-2 melanoma 83.8% | EKVX NSCLC 84.3% | SN12C renal 60.7% | UO-31 renal 66.9% | TK-10 renal 87% | ACHN renal 20.3% | CAKI-1 renal 61% | A498 renal 67.6% | MOLT-4 leukemia 34.7%
active: HCT-15 colon 1.94% | HT29 colon -49.9% | LOX IMVI melanoma -63.2% | CCRF-CEM leukemia 3.02%

CCOc1ccc(NC(=O)CSc2oc(-c3ccccc3)nc2S(=O)(=O)c2ccc(F)cc2)cc1
inactive: HCT-15 colon 77% | HT29 colon 73.7% | SNB-75 CNS 103% | SNB-19 CNS 88% | U251 CNS 53.4% | PC-3 prostate 55.7% | SK-MEL-5 melanoma 79.7% | UACC-62 melanoma 62.8% | LOX IMVI melanoma 74.1% | SK-MEL-28 melanoma 72.6% | SK-MEL-2 melanoma 81.4% | EKVX NSCLC 82.7% | SN12C renal 89.4% | UO-31 renal 94.5% | TK-10 renal 83% | ACHN renal 73.7% | CAKI-1 renal 82.8% | A498 renal 63.7% | CCRF-CEM leukemia 79.8% | MOLT-4 leukemia 63.9%

N#CC1=C(c2ccc(Cl)cc2)Nc2c(c(-c3ccc(Cl)cc3)nn2-c2ccccc2)C12C(=O)Nc1ccc(Cl)cc12 (stereo not given)
inactive: HCT-15 colon 18.4% | HT29 colon 32.4% | SNB-75 CNS 19% | SNB-19 CNS 24.4% | U251 CNS 25.3% | PC-3 prostate 21.5% | SK-MEL-5 melanoma 78.7% | UACC-62 melanoma 54.6% | LOX IMVI melanoma 41.5% | SK-MEL-28 melanoma 79.6% | SK-MEL-2 melanoma 74.9% | EKVX NSCLC 38.8% | SN12C renal 56.5% | UO-31 renal 23.5% | TK-10 renal 44.9% | ACHN renal 34.6% | CAKI-1 renal 35.8% | A498 renal 51.6% | CCRF-CEM leukemia 35.9% | MOLT-4 leukemia 35.1%

CCOc1nc(-c2ccccc2)cc2c(O)c(C(=O)NN)[nH]c(=O)c12
inactive: HCT-15 colon 106% | HT29 colon 114% | SNB-75 CNS 86.4% | SNB-19 CNS 106% | U251 CNS 106% | PC-3 prostate 83% | SK-MEL-5 melanoma 105% | UACC-62 melanoma 106% | LOX IMVI melanoma 101% | SK-MEL-28 melanoma 99.8% | SK-MEL-2 melanoma 83.7% | EKVX NSCLC 108% | SN12C renal 109% | UO-31 renal 88.6% | TK-10 renal 120% | ACHN renal 107% | CAKI-1 renal 109% | A498 renal 115% | CCRF-CEM leukemia 103% | MOLT-4 leukemia 113%

C=CCc1c(O)c(C(=O)/C=C/c2ccc(Cl)cc2)c(OC)c2ccoc12
inactive: HCT-15 colon 41.3% | HT29 colon 36.6% | SNB-75 CNS 80.1% | SNB-19 CNS 63.2% | U251 CNS 37.7% | PC-3 prostate 30.9% | SK-MEL-5 melanoma 52.6% | UACC-62 melanoma 48.1% | LOX IMVI melanoma 34.8% | SK-MEL-28 melanoma 63.5% | SK-MEL-2 melanoma 15.7% | EKVX NSCLC 56.3% | SN12C renal 57.2% | UO-31 renal 51.4% | TK-10 renal 57.2% | ACHN renal 55% | CAKI-1 renal 19.5% | A498 renal 46.9% | CCRF-CEM leukemia 21.4% | MOLT-4 leukemia 15.3%

Fc1cc2c(cc1Cl)N(c1ncnc3ccc(-c4cnc5[nH]ncc5c4)cc13)CC2
active: A498 renal -6.52%
inactive: HCT-15 colon 58.8% | HT29 colon 56.3% | SNB-75 CNS 19.7% | SNB-19 CNS 69.4% | U251 CNS 76.6% | PC-3 prostate 53.9% | SK-MEL-5 melanoma 85.2% | UACC-62 melanoma 58.1% | LOX IMVI melanoma 47.2% | SK-MEL-28 melanoma 83.4% | SK-MEL-2 melanoma 91.4% | EKVX NSCLC 41.9% | SN12C renal 47.6% | UO-31 renal 21.8% | TK-10 renal 54.6% | ACHN renal 30.9% | CAKI-1 renal 38.7% | CCRF-CEM leukemia 71.1% | MOLT-4 leukemia 60.1%

Fc1cc(F)cc(C(c2c[nH]c3ccccc23)c2c[nH]c3ccccc23)c1
inactive: HCT-15 colon 79.5% | HT29 colon 99.1% | SNB-75 CNS 106% | SNB-19 CNS 104% | U251 CNS 101% | PC-3 prostate 67.1% | SK-MEL-5 melanoma 88.2% | UACC-62 melanoma 84.9% | LOX IMVI melanoma 83.5% | SK-MEL-28 melanoma 101% | SK-MEL-2 melanoma 58.8% | EKVX NSCLC 80.6% | SN12C renal 95.7% | UO-31 renal 52.9% | TK-10 renal 144% | ACHN renal 87.7% | CAKI-1 renal 90.9% | A498 renal 71.7% | CCRF-CEM leukemia 89.1% | MOLT-4 leukemia 81.8%
